Measurements published in paper PMC4336329 (PLoS ONE, 2015).
The campaign covered roughly 310,000 compounds. About 14,000 (4.5%) showed an effect of 50% or more. Effects have a minus sign here. The list comes from a sample in which strong results are over-represented; it also holds similar structures and randomly drawn compounds.

molecular target: human ether-à-go-go-related gene (hERG) potassium channel (human, UniProt Q12809); assay: primary screen, population patch clamp on CHO cells stably expressing hERG; higher = less effect of the substance
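Also: peak tail current of the secondary pulse compared with the same well before compound.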

human ether-à-go-go-related gene (hERG) potassium channel, sequence (Q12809 whole entry, looked up): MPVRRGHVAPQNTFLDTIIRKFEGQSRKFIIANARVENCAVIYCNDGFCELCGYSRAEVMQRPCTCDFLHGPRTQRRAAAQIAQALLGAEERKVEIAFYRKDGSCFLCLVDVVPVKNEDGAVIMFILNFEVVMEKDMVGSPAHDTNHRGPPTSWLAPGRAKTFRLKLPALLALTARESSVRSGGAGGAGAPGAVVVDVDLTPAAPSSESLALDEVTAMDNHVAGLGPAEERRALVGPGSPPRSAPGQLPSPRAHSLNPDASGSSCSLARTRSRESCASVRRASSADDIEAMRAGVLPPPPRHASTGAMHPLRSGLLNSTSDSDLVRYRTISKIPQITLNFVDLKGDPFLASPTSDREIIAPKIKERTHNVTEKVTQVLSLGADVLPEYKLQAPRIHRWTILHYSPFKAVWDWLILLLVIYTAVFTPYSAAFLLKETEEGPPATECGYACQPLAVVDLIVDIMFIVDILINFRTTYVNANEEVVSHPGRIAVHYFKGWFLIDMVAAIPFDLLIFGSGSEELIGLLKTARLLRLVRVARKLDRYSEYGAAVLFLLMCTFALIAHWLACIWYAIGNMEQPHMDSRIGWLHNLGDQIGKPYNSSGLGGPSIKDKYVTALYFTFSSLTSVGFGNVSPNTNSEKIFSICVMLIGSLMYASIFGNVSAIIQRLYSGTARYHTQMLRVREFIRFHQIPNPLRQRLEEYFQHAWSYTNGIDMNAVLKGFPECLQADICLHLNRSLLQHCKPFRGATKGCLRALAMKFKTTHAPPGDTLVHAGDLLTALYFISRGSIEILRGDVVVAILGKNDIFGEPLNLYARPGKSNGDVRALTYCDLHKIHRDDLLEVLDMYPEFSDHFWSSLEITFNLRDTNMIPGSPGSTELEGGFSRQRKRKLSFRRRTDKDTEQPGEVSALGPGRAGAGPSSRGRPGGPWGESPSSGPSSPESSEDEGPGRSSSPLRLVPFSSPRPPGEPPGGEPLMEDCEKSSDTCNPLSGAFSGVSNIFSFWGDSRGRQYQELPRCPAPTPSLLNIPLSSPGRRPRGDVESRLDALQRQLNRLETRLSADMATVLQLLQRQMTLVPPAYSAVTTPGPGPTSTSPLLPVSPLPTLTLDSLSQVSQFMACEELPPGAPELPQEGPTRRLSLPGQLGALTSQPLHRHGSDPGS

Row | Compound | hERG current change (%, negative = inhibition) at 10uM [%]
1 | COc1ccc(OC)c(C2CC(=O)N3CN(c4ccccc4)CSC3=C2C#N)c1 (centres unmarked) | 9.38
2 | COc1ccc(S(=O)(=O)N2CCCC2=O)cc1N(C)S(C)(=O)=O | 13.8
3 | CC(C)(SC(=S)N1CCCCCC1)C(=O)O | 24.3
4 | COc1ccc(/C=C/C(=O)c2ccc(Cl)s2)cc1O | 1.69
5 | Cc1sc2nc3ccc(NCc4ccco4)nn3c(=O)c2c1C | -21.7
6 | Cc1ccn2c(C(=O)N/N=C/c3ccc(CNC(=O)C(=O)Nc4ccc(C)c(C)c4)o3)c(C)nc2c1 | -57
7 | CCN(CC)CCN1C(=O)Cn2c(C)c(C)c3cccc1c32.O=C(O)C(O)C(O)C(=O)O | -65.1
8 | Cc1c(C(=O)Nc2ccc(Cl)cc2)c2ccccn2c1CCc1ccncc1 | -5.68
9 | Oc1cccc(/C=N/Nc2ccc(Cl)nn2)c1O | 8.72
10 | CC(Oc1ccc(Br)cc1)C(=O)Nc1ccc(S(=O)(=O)N(C)C2CCN(C)CC2)cc1 (centres unmarked) | -26.7
11 | Fc1ccc(C2NCCn3cccc32)cc1.O=C(O)/C=C/C(=O)O (centres unmarked) | -3.11
12 | CCOC(=O)c1cnc2ccc(OCC)cc2c1NCc1ccccc1OC | 4.45
13 | COc1ccc2oc(C(=O)OCC(=O)N3CC(C)CC(C)C3)c(C)c2c1 (centres unmarked) | -56.1
14 | CCOC(=O)c1ccc(NC(=O)c2nc[nH]c2C(=O)NCC(=O)OC(C)(C)C)cc1 | 19.5
15 | CCCCCCn1nc(C(=O)N(CC(C)C)c2c(N)n(CCCC)c(=O)[nH]c2=O)c2ccccc2c1=O | -51.9
16 | CC(C(=O)NCc1cccs1)n1cccc1 (centres unmarked) | 7.58
17 | CCn1nc(NS(=O)(=O)c2ccc([N+](=O)[O-])cc2)c2cc3ccccc3nc21 | 19.3
18 | CCN(CC)S(=O)(=O)c1ccc(N2CCCC2)c(NC(=O)c2ccc(OC)cc2OC)c1 | -43
19 | Cc1ccc(CN(C)C(=O)C2CCC(=O)N(C3CCCCCC3)C2)cc1 (centres unmarked) | 7.71
20 | Cc1cc(C(=O)CCl)c(C)n1CCc1ccc(F)cc1 | 27.2
21 | Cc1sc2ncnc(N)c2c1C | 4.12
22 | COc1ccc(NC(=O)c2cccc(OC(F)F)c2)cc1Cl | -22.2
23 | CCN1CCN(c2ccc(S(=O)(=O)N3CCOCC3)cc2NC(=O)c2ccccc2OC(F)F)CC1 | -42.5
24 | CNc1nccc(-c2ccc(F)cc2)c1C#N | 6.25

Row | Compound | hERG current change (%, negative = inhibition) at 10uM [%]
25 | Cc1ccc2nc(-c3cccc(NC(=O)c4ccco4)c3)[nH]c2c1 | -30.7
26 | COc1ccc(Cc2nc3ccc(C(=O)N(C)C(C)c4ccon4)cc3o2)cc1 (centres unmarked) | -3.64
27 | CC1CCCCN1CCCNC(=O)C1CCN(c2nnc(-n3cccc3)s2)CC1 (centres unmarked) | -27.1
28 | N#Cc1cccc(S(=O)(=O)N2CCN(c3ccnc4cc(Cl)ccc34)CC2)c1 | -70.7
29 | O=C(NCc1ccccc1CN1CCCCC1)c1ccc(Cl)cc1N1CCCC1=O | -30.4
30 | OCC[C@H]1C[C@H](O)[C@@H](O)[C@]2(OCc3ccccc32)O1 | 11.9
31 | CCN1CCc2c(sc(NC(=S)NC(=O)c3ccco3)c2C(N)=O)C1 | 2.95
32 | COc1ccc(NC(=O)CCOc2ccc(C)cc2)cc1S(=O)(=O)N1CCOCC1 | -34.9
33 | C=C1c2cc(C)ccc2NC(=O)N1c1ccccc1 | 2.71
34 | CC(=O)OCc1nc2ccccc2s1 | 12
35 | COc1ccc(C(=O)CC(=O)C(=O)NCCc2cccc(C)c2)cc1 | 7.31
36 | COc1ccccc1CNC(=O)COC(=O)c1cc([N+](=O)[O-])ccc1N1CCOCC1 | -48.9
37 | Cc1nn(CC(=O)NCc2ccc(C(=O)O)cc2)c(C)c1[N+](=O)[O-] | 21.5
38 | CCS(=O)(=O)Nc1ccc(C2=NN(C(=O)c3ccco3)C(c3ccc(C)cc3)C2)cc1 (centres unmarked) | -21
39 | O=C1CC2C(=O)NCCN2C(=NC(=O)c2ccc(Cl)cc2)N1 (centres unmarked) | -15.7
40 | Cc1ccc(C(C)NC(=O)Cc2cccs2)c(C)c1 (centres unmarked) | -9.26
41 | O=C(c1ccccc1)N1CCN(CC(O)COc2ccc(Br)cc2)CC1 (centres unmarked) | -64.9
42 | CC(C)C[C@H]1CN=C(Nc2ccccc2)N1CC1CCC(C(C)(C)C)CC1 (some centres unmarked) | -78.3
43 | CCCCn1cnc2c([nH]c3ccccc32)c1=O | 15.7
44 | COc1ccc(N(CC(=O)NC(C)c2ccccc2)S(=O)(=O)c2ccc(C)cc2)cc1 (centres unmarked) | -22.1
45 | O=C(NCc1nc2ccccc2[nH]1)C1=C[C@H](c2ccc(Br)cc2)C[C@H](OCc2ccc(CO)cc2)O1 | 3.89
46 | Cc1cc(-c2cc(-c3ccccc3)on2)nc(NC2CCCC2)n1 | 15.7
47 | O=C(CSc1ncccc1-c1nc2ccccc2[nH]1)N1CCCCC1 | -16.3
48 | Cc1oc(-c2cccs2)nc1CN1CCC(C(=O)N2CCCC2)CC1 | -11.2

Row | Compound | hERG current change (%, negative = inhibition) at 10uM [%]
49 | Cc1ccccc1Nc1nc(N2CCOCC2)nc(N2CCOCC2)n1.Cl | 14
50 | O=C(CN1CCN(c2ccccc2F)CC1)c1ccc2cc[nH]c2c1 | -82.9
51 | Cc1cnc(C(=O)OCC(=O)N=c2sccn2Cc2ccccc2Cl)cn1 | 10.1
52 | CCOC(=O)Cn1c(CN2CCN(C(=O)c3ccco3)CC2)nc2c1c(=O)n(C)c(=O)n2C | -13.3
53 | CCN(CC)c1ccc(NC(=O)COc2ccccc2C#N)cc1S(=O)(=O)Nc1ccc(OC)cc1 | 13
54 | O=C(NCCN1CCN(C(=O)c2cccc(Br)c2)CC1)C(=O)NCc1ccccc1 | -70
55 | Cc1ccc(CN2CCN(CC(=O)NC(C)CCc3ccccc3)C2=O)cc1 (centres unmarked) | -20.6
56 | COc1cc(OC)c(C2=NOC(C(=O)Nc3ccc4c(c3)OCO4)C2)cc1Cl (centres unmarked) | 10.7
57 | CC(NCC(O)COCCC12CC3CC(CC(C3)C1)C2)c1ccccc1.Cl (centres unmarked) | -53.8
58 | Cc1ccc(N(C(=O)C2CCC(=O)N2)C2(C(=O)NC3CCCC3)CCCCC2)cc1 (centres unmarked) | 0.218
59 | CCCCN(CC)C(=O)Cc1c(C(=O)O)[nH]c2ccc(Cl)cc12 | 12.4
60 | O=C(NCc1ccncc1)c1cncc(Br)c1 | 10.1
61 | CCCCN(C1CCS(=O)(=O)C1)S(=O)(=O)c1ccc(OC)cc1 (centres unmarked) | -24.5
62 | CC(OC(=O)CNC(=O)c1ccco1)C(=O)Nc1ccc(Cl)cn1 (centres unmarked) | -11.4
63 | CCc1ccccc1NC(=O)CN1CCN(C(=O)c2cccc(-n3cnnn3)c2)CC1 | -65
64 | COc1ccc(C(=O)/C=C/c2ccc(OC)c(O)c2)c(F)c1 | -13.5
65 | CCOC(=O)CCNC(=O)N1CCCC(N(C)CCc2ccc(OC)c(OC)c2)C1 (centres unmarked) | -6.37
66 | CC(NC(=S)Nc1ccccc1Cl)C(c1cccs1)N1CCCC1 (centres unmarked) | -10.2
67 | CCCCCN(C(=O)CCC(=O)OC(C)C(=O)NC1CCCCC1)c1c(N)n(CCCC)c(=O)[nH]c1=O (centres unmarked) | 16.1
68 | COc1ccc(OCCSc2nc3nc(C)cc(C)n3n2)cc1 | -13.1
69 | CCCCCn1c(SCC(=O)OCC)nc2cc(C(=O)NCc3ccco3)ccc2c1=O | 2.51
70 | CC1Nc2ncnc(N3CCN(c4ccccn4)CC3)c2N(Cc2ccccc2)C1=O.O=C(O)C(F)(F)F (centres unmarked) | -19.8
71 | COc1ccccc1C(=O)NCc1ccc(-c2nc3ccccc3s2)cc1 | -11
72 | CS(=O)(=O)c1ccc(Cl)c(NC(=O)CSc2nc3ccccc3c(=O)n2CCCN2CCOCC2)c1 | -47.7

Row | Compound | hERG current change (%, negative = inhibition) at 10uM [%]
73 | NC(=S)NNc1ccc(Cl)c(Cl)c1 | 16.3
74 | COc1ccccc1OC(C)C(=O)N1CC(=O)Nc2ccccc21 (centres unmarked) | 15.8
75 | COc1ccsc1C(=O)N1CCN(Cc2ccc3c(c2)OCO3)CC1 | -16.5
76 | Cc1ccc(/C=N/NC(=O)c2nnn(-c3nonc3N)c2C(C)C)o1 | -4.22
77 | O=C(CSc1nnc(-c2ccc(F)cc2)o1)Nc1ccc(S(=O)(=O)N2CCCC2)cc1 | -2.73
78 | CCC(CC)C(=O)Nc1cc(C(=O)OC)ccc1C(=O)OC | -15.4
79 | O=S(=O)(NCCCSc1ccccc1)c1ccccc1F | -79.6
80 | COc1ccc(C(=O)O)cc1S(=O)(=O)NC(C)C12CC3CC(CC(C3)C1)C2 (centres unmarked) | 1.27
81 | CCC1CCCCN1CCCNC(=O)C1CCC(CNS(=O)(=O)c2c(C)cc(C)cc2C)CC1 (centres unmarked) | -68.3
82 | O=C(COC(=O)C1CCCN1C(=O)c1cccs1)Nc1ccc2c(c1)OCO2 (centres unmarked) | -11.9
83 | COc1ccc(S(=O)(=O)N2CCN(Cc3ccc(Cl)cc3)CC2)cc1 | -10.8
84 | COCC1CCN(Cc2cn(Cc3ccccc3)nc2-c2cc3ccccc3o2)CC1 | -76.6
85 | Cl.Oc1cccc(C(O)CNCc2ccc(-c3ccccc3)cc2)c1 (centres unmarked) | -66
86 | Cc1ccc2c(CN3CC(C)CC(C)C3)cc(=O)oc2c1 (centres unmarked) | -2.89
87 | CCc1cc2c(=O)n(Cc3ccco3)c(SCC(=O)N(C)C3CCS(=O)(=O)C3)nc2s1 (centres unmarked) | -79.1
88 | COc1ccc(N(CC(=O)Nc2ccc(F)c(F)c2)S(=O)(=O)c2c(C)n[nH]c2C)cc1 | 18.5
89 | O=C(Nc1cc(Cl)ccc1C(=O)O)c1ccc(CN2C(=O)c3ccccc3C2=O)cc1 | 20.7
90 | C=CCOc1ccccc1CNCc1cccnc1.Cl | 12.6
91 | Cc1cc(C)n(-c2nc(NCCN(C)C)c3c4c(sc3n2)COC(C)(C)C4)n1 | -32.7
92 | Cc1ccc(OCC(=O)N/N=C/c2ccncc2)cc1C | 5.75
93 | CC(CS(=O)(=O)c1ccc2c(c1)NC(=O)CS2)C(=O)N1CCN(c2cccc(Cl)c2)CC1 (centres unmarked) | -52.1
94 | CCCN(CC(=O)Nc1ccccc1C)C(=O)c1ccc(N2CCOCC2)c([N+](=O)[O-])c1 | -70.3
95 | Cl.O=C(CN1CCN(c2ccc(F)cc2)CC1)N1CCC(Cc2ccccc2)CC1 | -30.3
